Test results reported in the supplement of paper PMC10849652.
Of roughly 7,900 targets only a part is listed; those with a hit were picked by preference. About 0.6% of all pairs of compound and target were hits.

compound: CC[C@@H]1C(=O)N(C)c2cnc(Nc3ccc(C(=O)NC4CCN(C)CC4)cc3OC)nc2N1C1CCCC1; experiment: log2 fold change, soluble protein after heating vs DMSO (PISA); higher = thermal stabilisation; K562 cells, 10 uM, 30 min; active = over 0.2 and 3.5 SD of the protein, either way, in both replicates (recomputed)
How it was run: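 Quantification of soluble protein used TMTpro 16plex LC-MS/MS, with channel sums equalised. Samples were the supernatant after 21,000xg for 90 min of pooled aliquots from K562 cells (2×10^6 cells/mL) treated with 10 μM compound for 30 min, heated for 3 min over 48°C-58°C, and extracted in PBS with 0.5% NP-40 at 4°C. Values, from duplicates, describe thermal stability against control samples on a log2 fold-change scale.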

UniProt O95359, sequence (O95359 whole entry, looked up): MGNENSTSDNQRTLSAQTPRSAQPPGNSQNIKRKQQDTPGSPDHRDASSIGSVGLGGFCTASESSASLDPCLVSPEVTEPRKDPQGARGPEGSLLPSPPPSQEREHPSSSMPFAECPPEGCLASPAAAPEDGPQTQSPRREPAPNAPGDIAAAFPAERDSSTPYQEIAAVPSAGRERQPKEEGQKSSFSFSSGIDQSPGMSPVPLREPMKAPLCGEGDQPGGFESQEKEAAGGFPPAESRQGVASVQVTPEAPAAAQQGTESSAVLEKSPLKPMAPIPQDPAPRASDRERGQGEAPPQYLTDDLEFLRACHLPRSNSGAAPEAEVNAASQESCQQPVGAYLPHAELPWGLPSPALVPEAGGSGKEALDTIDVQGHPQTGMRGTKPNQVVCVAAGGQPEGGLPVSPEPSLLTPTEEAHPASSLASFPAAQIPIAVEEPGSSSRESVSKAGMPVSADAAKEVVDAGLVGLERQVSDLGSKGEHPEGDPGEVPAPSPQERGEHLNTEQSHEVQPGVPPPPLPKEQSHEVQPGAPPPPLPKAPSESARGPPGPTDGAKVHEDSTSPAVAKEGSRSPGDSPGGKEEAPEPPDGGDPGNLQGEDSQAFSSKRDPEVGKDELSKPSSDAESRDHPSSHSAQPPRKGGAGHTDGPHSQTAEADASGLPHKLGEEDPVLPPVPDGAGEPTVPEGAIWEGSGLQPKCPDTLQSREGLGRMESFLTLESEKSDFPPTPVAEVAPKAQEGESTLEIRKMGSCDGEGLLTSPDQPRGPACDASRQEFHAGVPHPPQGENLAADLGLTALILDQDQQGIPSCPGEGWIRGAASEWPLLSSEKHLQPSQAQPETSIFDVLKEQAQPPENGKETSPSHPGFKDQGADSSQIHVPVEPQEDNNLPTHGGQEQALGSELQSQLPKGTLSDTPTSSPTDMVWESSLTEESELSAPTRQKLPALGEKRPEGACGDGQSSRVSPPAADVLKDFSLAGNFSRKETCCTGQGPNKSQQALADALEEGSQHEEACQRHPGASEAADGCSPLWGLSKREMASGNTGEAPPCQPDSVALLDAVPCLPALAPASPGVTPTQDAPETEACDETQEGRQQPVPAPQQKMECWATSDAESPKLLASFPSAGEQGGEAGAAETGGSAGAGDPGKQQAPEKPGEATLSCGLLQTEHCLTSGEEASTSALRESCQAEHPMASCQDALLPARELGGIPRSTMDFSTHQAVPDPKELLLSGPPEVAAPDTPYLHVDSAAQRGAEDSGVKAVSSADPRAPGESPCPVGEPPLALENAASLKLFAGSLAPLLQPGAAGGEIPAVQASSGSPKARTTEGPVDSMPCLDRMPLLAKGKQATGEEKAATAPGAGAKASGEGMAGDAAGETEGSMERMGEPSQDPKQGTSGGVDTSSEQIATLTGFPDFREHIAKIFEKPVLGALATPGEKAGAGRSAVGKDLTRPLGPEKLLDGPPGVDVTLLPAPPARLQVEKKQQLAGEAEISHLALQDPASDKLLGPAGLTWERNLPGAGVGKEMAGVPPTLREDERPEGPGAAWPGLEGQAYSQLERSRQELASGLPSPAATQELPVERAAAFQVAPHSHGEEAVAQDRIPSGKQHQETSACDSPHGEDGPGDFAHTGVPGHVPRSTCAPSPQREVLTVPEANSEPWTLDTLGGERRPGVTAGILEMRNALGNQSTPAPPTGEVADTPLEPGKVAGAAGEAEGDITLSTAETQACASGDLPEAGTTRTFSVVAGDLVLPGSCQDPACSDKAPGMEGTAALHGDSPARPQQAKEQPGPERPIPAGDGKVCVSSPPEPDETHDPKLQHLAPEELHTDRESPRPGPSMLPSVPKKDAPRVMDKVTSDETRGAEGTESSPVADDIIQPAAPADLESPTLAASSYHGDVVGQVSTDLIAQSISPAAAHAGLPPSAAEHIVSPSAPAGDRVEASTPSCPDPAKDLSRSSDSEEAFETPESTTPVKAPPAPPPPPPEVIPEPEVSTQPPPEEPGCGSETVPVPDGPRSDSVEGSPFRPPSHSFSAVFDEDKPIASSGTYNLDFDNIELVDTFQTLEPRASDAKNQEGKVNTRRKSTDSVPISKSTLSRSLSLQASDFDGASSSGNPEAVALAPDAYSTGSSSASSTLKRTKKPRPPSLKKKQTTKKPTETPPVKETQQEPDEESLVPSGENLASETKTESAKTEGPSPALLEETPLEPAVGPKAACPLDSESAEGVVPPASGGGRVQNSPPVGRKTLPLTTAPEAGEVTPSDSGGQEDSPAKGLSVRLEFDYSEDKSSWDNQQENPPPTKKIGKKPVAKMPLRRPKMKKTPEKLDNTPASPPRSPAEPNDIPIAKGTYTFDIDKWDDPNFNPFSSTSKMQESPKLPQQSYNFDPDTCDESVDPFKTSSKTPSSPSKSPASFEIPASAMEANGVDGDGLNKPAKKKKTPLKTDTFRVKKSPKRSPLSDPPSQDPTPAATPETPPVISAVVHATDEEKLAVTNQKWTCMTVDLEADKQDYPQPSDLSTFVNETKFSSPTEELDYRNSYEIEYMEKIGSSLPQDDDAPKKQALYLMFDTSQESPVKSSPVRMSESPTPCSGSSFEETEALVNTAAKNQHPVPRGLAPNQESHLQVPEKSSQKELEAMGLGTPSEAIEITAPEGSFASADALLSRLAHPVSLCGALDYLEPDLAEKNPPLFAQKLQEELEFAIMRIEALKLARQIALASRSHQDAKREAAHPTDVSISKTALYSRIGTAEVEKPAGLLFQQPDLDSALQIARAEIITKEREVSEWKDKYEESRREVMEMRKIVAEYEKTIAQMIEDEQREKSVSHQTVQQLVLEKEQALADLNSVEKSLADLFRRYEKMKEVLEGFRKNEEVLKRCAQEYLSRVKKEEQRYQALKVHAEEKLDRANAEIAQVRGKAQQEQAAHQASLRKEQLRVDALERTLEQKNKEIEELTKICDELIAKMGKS
UniProt Q9NS93, sequence (Q9NS93 whole entry, looked up): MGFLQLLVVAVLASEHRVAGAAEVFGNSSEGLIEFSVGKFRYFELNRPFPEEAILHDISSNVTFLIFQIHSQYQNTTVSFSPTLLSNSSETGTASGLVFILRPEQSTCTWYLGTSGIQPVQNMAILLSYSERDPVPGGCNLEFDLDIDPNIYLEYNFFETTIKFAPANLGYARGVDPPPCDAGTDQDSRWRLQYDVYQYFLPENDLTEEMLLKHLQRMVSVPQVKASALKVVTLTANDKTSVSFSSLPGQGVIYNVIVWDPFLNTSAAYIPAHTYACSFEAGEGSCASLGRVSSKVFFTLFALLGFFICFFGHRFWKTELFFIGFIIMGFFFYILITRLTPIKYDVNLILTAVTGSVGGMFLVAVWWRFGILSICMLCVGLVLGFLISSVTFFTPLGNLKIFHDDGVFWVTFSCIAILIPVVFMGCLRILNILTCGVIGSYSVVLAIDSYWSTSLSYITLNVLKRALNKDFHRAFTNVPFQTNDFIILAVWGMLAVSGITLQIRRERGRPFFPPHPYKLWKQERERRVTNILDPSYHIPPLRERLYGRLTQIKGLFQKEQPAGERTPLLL
UniProt P78382, sequence (P78382 whole entry, looked up): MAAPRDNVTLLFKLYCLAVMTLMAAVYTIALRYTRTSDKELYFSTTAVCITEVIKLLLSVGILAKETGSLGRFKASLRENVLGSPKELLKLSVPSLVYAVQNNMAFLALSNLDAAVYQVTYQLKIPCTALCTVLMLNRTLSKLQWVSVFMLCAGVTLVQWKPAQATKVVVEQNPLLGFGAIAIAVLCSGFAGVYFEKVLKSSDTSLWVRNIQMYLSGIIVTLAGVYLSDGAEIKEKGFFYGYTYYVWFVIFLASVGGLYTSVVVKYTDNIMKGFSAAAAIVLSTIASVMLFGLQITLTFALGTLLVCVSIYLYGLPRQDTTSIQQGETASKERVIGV
UniProt P55061, sequence (P55061 whole entry, looked up): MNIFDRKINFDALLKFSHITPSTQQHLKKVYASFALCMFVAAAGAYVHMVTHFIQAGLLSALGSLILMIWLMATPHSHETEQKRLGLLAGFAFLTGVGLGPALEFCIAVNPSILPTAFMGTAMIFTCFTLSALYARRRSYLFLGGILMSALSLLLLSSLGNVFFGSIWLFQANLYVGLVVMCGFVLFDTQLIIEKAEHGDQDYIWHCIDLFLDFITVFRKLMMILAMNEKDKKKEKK
UniProt P08579, sequence (P08579 whole entry, looked up): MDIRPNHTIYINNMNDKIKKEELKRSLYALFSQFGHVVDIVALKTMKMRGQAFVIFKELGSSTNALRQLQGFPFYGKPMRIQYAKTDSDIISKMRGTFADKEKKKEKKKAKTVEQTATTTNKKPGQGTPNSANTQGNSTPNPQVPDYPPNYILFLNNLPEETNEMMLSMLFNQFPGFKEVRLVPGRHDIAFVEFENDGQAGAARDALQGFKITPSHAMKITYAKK
UniProt O95772, sequence (O95772 whole entry, looked up): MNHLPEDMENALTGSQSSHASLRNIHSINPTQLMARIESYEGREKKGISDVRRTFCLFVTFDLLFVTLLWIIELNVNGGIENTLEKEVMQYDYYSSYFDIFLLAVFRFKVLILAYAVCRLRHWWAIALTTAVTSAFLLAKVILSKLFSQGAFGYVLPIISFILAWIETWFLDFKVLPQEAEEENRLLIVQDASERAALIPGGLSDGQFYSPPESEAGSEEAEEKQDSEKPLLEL
UniProt Q8N5G0, sequence (Q8N5G0 whole entry, looked up): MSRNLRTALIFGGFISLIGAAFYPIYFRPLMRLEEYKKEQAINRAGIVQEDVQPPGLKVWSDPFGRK
UniProt Q5VWP2, sequence (Q5VWP2 whole entry, looked up): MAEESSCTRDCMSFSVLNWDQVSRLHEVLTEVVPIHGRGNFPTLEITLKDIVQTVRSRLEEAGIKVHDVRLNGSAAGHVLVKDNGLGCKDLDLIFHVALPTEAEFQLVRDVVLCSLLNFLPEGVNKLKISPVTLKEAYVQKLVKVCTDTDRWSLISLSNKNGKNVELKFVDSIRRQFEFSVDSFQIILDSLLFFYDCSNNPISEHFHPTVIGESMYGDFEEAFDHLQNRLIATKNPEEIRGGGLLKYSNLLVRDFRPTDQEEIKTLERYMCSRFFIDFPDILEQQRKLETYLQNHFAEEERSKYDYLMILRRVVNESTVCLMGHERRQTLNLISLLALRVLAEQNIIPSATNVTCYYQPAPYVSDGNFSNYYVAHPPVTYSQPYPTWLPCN

log2 fold change, inactive:
SYNE2 isoform 2 (UniProt Q8WXH0) 0.039
TBK1 (UniProt Q9UHD2) -0.093
TANGO6 (UniProt Q9C0B7) 0.276
SLC38A7 (UniProt Q9NVC3) -0.283
TENT5C (UniProt Q5VWP2) -0.073
SRXN1 (UniProt Q9BYN0) -0.031
SLC29A3 (UniProt Q9BZD2) 0.171
SMARCE1 (UniProt Q969G3) -0.006
SRC isoform 2 (UniProt P12931) 0.079
SRFBP1 (UniProt Q8NEF9) 0.208
SLC39A11 (UniProt Q8N1S5) 0.102
TBC1D15 isoform 3 (UniProt Q8TC07) -0.221
TM7SF3 (UniProt Q9NS93) -0.136
SNX15 (UniProt Q9NRS6) 0.177
SPPL2B (UniProt Q8TCT7) 0.039
SMIM20 isoform 2 (UniProt Q8N5G0) 0.069
SRSF9 (UniProt Q13242) 0.189
SLC35F6 (UniProt Q8N357) -0.099
TBC1D20 isoform 3 (UniProt Q96BZ9) 0.273
TEX264 (UniProt Q9Y6I9) 0.016
SPCS2 (UniProt Q15005) 0.018
TJP1 (UniProt Q07157) -0.023
TACC2 (UniProt O95359) -0.013
SSBP4 (UniProt Q9BWG4) 0
SNRPB2 (UniProt P08579) 0.176
STK26 (UniProt Q9P289) -0.017
SP100 isoform 4 (UniProt P23497) -0.021
STARD3NL (UniProt O95772) 0.037
SNX5 (UniProt Q9Y5X3) -0.136
TMBIM6 isoform 2 (UniProt P55061) -0.075
TARS2 (UniProt Q9BW92) -0.017
SPTBN1 (UniProt Q01082) 0.009
SLC35A1 (UniProt P78382) 0.148
SLC38A2 (UniProt Q96QD8) 0.035
TAOK2 (UniProt Q9UL54) 0.024
SUN1 isoform 9 (UniProt O94901) 0.13
SRCAP (UniProt Q6ZRS2) 0.068
TBP (UniProt P20226) 0.087
